For experiment [1], the target named is Peroxisome proliferator-activated receptor delta (Homo sapiens) (UniProt Q03181). Kind of experiment: qHTS assay to identify small molecule agonists of the peroxisome proliferator-activated receptor delta (PPARd) signaling pathway (AID 743212; calls by dose curve). The method, boiled down:
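Tox21 library screened in GeneBLAzer PPARd UAS-bla HEK293H cells. After compound treatment at 37 C, a FRET-based beta-lactamase substrate was applied for 2 h and fluorescence recorded.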

Experiment [2] is described as follows: qHTS assay to identify small molecule antagonists of the peroxisome proliferator-activated receptor delta (PPARd) signaling pathway - cell viability counter screen (AID 743213). Note: nearly all actives have a fitted effect of over 50% in size. Note: potency is the fitted concentration of half-maximal effect. The method, boiled down: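 Cytotoxicity counter screen: CellTiter-Glo luminescence read 30 min after addition, in the same wells as the reporter assay. There, PPARd UAS-bla HEK293H cells (3000/well) were treated 17 h at 37 C with compound and 300 nM L165041.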
In general terms: Quantitative high-throughput screening tests each substance at several concentrations.

Experiment [3] deals with Peroxisome proliferator-activated receptor delta (Homo sapiens) (UniProt Q03181). The experiment in a line: qHTS assay to identify small molecule antagonists of the peroxisome proliferator-activated receptor delta (PPARd) signaling pathway (AID 743215; active = well fitted inhibition curve with a large enough effect in the signal ratio in the repeat runs, not every such curve was filed as active; the % refers to the signal ratio;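 note: cells stimulated with agonist L165041 at 300 nM final during compound exposure; series mostly up to about 62 µM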). The method, boiled down:
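Here, a reporter line (HEK293H, beta-lactamase under a UAS) measures PPARd signaling. Compounds are tested against agonist L165041 at 300 nM final concentration over 17 h at 37 C, with fluorescence read after substrate.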

Experiment [4] in a line: qHTS assay to identify small molecule agonists of the farnesoid-X-receptor (FXR) signaling pathway - cell viability counter screen (AID 743218). Note: nearly all actives have a fitted effect of over 45% in size. Note: potency is the fitted concentration of half-maximal effect. In a few lines:
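Quantitative HTS counter screen measuring ATP-based viability via CellTiter-Glo luminescence in HEK 293T cells carrying a UAS-driven beta-lactamase reporter, after 16 h compound exposure at 37 C.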

Experiment [5] is described as follows: qHTS assay to identify small molecule antagonists of the farnesoid-X-receptor (FXR) signaling pathway - cell viability counter screen (AID 743221; active = well fitted cell-killing curve with a large enough effect in the repeat runs, not every such curve was filed as active; note: nearly all actives have a fitted effect of over 50% in size). The method, boiled down:
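After a 5 h settling period, FXR-bla HEK 293T cells receive compound and chenodeoxycholic acid (50 uM final) and incubate 16 h at 37 C; CellTiter-Glo luminescence, read after 30 min at room temperature, reports cell viability.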

The target in experiment [6] is Vitamin D3 receptor (Homo sapiens) (UniProt P11473). Kind of experiment: qHTS assay to identify small molecule agonists of the vitamin D receptor (VDR) signaling pathway (AID 743222; calls by dose curve). The method, boiled down:
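Tox21 cell reporter format: VDR-bla line, 16 h compound exposure in 5% CO2 at 37C, then fluorescence intensity after 2 h with LiveBLAzer B/G FRET substrate.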

The target is the same in experiment [7]. The experiment in a line: qHTS assay to identify small molecule antagonists of the vitamin D receptor (VDR) signaling pathway (AID 743223; active = well fitted inhibition curve with a large enough effect in the signal ratio in the repeat runs, not every such curve was filed as active; the % refers to the signal ratio). In a few lines:
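Reporter line VDR-bla; stimulus 1alpha,25-(OH)2 vitamin D3, 3 nM final; compound co-addition, 16 h 37C/5% CO2; LiveBLAzer B/G substrate 2 h RT; fluorescence intensity.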

Experiment [8] is described as follows: qHTS assay to identify small molecule agonists of the vitamin D receptor (VDR) signaling pathway - cell viability counter screen (AID 743224). Note: nearly all actives have a fitted effect of over 50% in size. Note: potency is the fitted concentration of half-maximal effect. The method, boiled down:
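CellTiter-Glo viability readout on VDR-bla cells, measured after 16 h of compound treatment at 37C in the same wells.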

The nature of experiment [9]: qHTS assay to identify small molecule antagonists of the vitamin D receptor (VDR) signaling pathway - cell viability counter screen (AID 743225). Note: nearly all actives have a fitted effect of over 50% in size. Note: potency is the fitted concentration of half-maximal effect. In a few lines: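 Parallel cytotoxicity test: VDR-UAS-bla HEK 293T, 3 nM (final) 1-alpha,25-dihydroxyvitamin D3 with test compound, 16 h, 37C. Endpoint is CellTiter-Glo luminescence in the same wells.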
Experiment [10] can be described thus: qHTS assay to identify small molecule agonists of the NFkB signaling pathway - cell viability counter screen (AID 1159515; calls by dose curve; note: series mostly up to about 61 µM; nearly all actives have a fitted effect of over 55% in size). The method, boiled down:
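Tox21 library compounds were tested for cytotoxicity against NFkB-bla ME-180 cells during a 5 hr exposure at 37 C. CellTiter-Glo luminescence served as the viability read-out.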

Experiment [11] can be described thus: qHTS assay to identify small molecule agonists of the endoplasmic reticulum stress response signaling pathway (AID 1159516; active = well fitted activation curve with a large enough effect in the signal ratio in the repeat runs, not every such curve was filed as active; the % refers to the signal ratio). The method, boiled down:
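Fluorescence at 460 and 530 nm (405 nm excitation) reports beta-lactamase from an ER stress response element in HeLa cells treated 5 hr at 37 C.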

Experiment [12] is described as follows: qHTS assay to identify small molecule agonists of the endoplasmic reticulum stress response signaling pathway - cell viability counter screen (AID 1159517; calls by dose curve). In a few lines: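 In parallel with the ESRE reporter read, cytotoxicity was scored by CellTiter-Glo luminescence (30 min, room temperature) on HeLa ESRE-bla cells dosed for 5 hr.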
Experiment [13] can be described thus: qHTS assay to identify small molecule antagonists of the retinoid-related orphan receptor gamma (ROR-gamma) signaling pathway - cell viability counter screen (AID 1159520). Note: nearly all actives have a fitted effect of over 50% in size. Note: potency is the fitted concentration of half-maximal effect. In a few lines: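 Tet-on ROR gamma CHO cells were given compounds for 2 hr, then doxycycline hyclate at 1 uM final, and incubated 16 hr at 37 C. Viability was measured as ATP content by CellTiter-Glo luminescence.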

Experiment [14] addresses Nuclear receptor ROR-gamma (Homo sapiens) (UniProt P51449). The experiment in a line: qHTS assay to identify small molecule antagonists of the retinoid-related orphan receptor gamma (ROR-gamma) signaling pathway (AID 1159521; note: nearly all actives have a fitted effect of over 50% in size; note: potency is the fitted concentration of half-maximal effect). In a few lines:
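Decreased RORE-driven luciferase luminescence indicates antagonism. Tet-on RORγ CHO cells received compound, then 1 uM final doxycycline 2 h later; signal read after 16 h incubation.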

A short description of experiment [15]: qHTS assay to identify small molecule agonists of the AP-1 signaling pathway - cell viability counter screen (AID 1159525; calls by dose curve; note: nearly all actives have a fitted effect of over 55% in size). The method, boiled down: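 Same-well cytotoxicity counter screen of the Tox21 10K library in ME-180 cells. The readout is ATP-dependent luminescence after 5 h compound treatment. Data are normalised to DMSO and tetra n-octyl ammonium bromide controls.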

Experiment [16] is described as follows: qHTS assay to identify small molecule agonists of the AP-1 signaling pathway (AID 1159526; calls by dose curve; note: potency is the fitted concentration of half-maximal effect).
Experiment [17] in a line: qHTS assay to identify small molecule agonists of the RXR signaling pathway - cell viability counter screen (AID 1159529). The method, boiled down: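 In this parallel viability measure, GeneBLAzer RXR-alpha HEK 293T cells (2% charcoal-stripped FBS) were given a 5 hr preincubation, treated with compounds 16 hr at 37 C, and read by CellTiter-Glo luminescence.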
Experiment [18] concerns the target Retinoic acid receptor RXR-alpha (Homo sapiens) (UniProt P19793). Kind of experiment: qHTS assay to identify small molecule agonists of the RXR signaling pathway (AID 1159527; calls by dose curve; note: nearly all actives have a fitted effect of over 35% in size). In a few lines:
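16 hr incubation of compound-treated RXR-alpha-UAS-bla HEK 293T cells (2% charcoal-stripped FBS, 37 C) preceded a 2 hr room-temperature LiveBLAzer FRET substrate step and blue/green fluorescence measurement.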

Experiment [19] deals with Bile acid receptor (Homo sapiens) (UniProt Q96RI1). Kind of experiment: qHTS assay to identify small molecule antagonists of the farnesoid-X-receptor (FXR) signaling pathway (AID 743217; active = well fitted inhibition curve with a large enough effect in the signal ratio in the repeat runs, not every such curve was filed as active; the % refers to the signal ratio). In a few lines: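 Test compounds are pin-transferred onto FXR-bla HEK 293T cells, then chenodeoxycholic acid is added at 50 uM final. After 16 h at 37 °C, LiveBLAzer B/G substrate is applied for 2 h at room temperature and fluorescence read.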

Experiment [20] has the same target. The experiment in a line: qHTS assay to identify small molecule agonists of the farnesoid-X-receptor (FXR) signaling pathway (AID 743220; active = well fitted activation curve with a large enough effect in the signal ratio in the repeat runs, not every such curve was filed as active; the % refers to the signal ratio). The method, boiled down: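 FXR-UAS-bla HEK 293T cells carrying a UAS-driven beta-lactamase reporter were plated for 5 h at 37C/5% CO2, then exposed to DMSO-dissolved Tox21 10K compounds for 16 h at 37C. A LiveBLAzer B/G FRET substrate was loaded for 2 h at room temperature before fluorescence reading.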

Values joined by “and” are separate entries in the source; they are usually repeats but may differ in a detail not shown here. Equal values may be shown once. Records with an inconclusive call do not appear. The source holds several records for some structures; these can differ, active in one and inactive in another. Active and inactive are the calls of the source. Unless noted, calls come from the whole dose curve; as a rule, active = well fitted curve in the direction sought with a large enough effect in the repeat runs; inconclusive = weak or mixed curves; inactive = no such curve, though single readings can be large; an effect the other way counts as inactive or inconclusive.

Chain of Bile acid receptor (Homo sapiens) (Q96RI1 whole entry, looked up): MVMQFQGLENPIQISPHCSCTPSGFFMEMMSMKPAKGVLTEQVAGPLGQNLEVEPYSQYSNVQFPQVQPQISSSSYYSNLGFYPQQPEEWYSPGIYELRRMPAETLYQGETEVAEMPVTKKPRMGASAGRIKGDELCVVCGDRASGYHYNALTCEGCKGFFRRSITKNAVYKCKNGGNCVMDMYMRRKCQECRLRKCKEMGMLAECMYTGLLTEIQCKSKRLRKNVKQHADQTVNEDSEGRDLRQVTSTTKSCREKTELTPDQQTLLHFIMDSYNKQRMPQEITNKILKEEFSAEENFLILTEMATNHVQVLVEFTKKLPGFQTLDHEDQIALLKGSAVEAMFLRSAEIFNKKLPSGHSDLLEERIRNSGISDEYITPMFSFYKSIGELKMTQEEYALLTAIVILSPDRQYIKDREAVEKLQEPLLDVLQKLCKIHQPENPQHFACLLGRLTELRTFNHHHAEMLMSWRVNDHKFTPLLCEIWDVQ
Chain of Retinoic acid receptor RXR-alpha (Homo sapiens) (P19793 whole entry, looked up): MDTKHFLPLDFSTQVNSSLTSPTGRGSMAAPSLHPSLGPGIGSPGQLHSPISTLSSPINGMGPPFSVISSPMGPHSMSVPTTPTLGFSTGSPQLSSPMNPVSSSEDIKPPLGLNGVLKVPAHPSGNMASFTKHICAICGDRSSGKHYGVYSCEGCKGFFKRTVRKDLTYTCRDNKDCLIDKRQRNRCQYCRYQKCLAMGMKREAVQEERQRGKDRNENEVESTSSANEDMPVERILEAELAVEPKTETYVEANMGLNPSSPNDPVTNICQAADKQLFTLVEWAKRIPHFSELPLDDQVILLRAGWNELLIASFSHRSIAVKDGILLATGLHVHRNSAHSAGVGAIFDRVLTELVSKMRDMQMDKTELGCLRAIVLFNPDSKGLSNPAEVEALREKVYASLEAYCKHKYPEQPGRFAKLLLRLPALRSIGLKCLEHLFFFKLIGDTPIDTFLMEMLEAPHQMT
Chain of Peroxisome proliferator-activated receptor delta (Homo sapiens) (Q03181 whole entry, looked up): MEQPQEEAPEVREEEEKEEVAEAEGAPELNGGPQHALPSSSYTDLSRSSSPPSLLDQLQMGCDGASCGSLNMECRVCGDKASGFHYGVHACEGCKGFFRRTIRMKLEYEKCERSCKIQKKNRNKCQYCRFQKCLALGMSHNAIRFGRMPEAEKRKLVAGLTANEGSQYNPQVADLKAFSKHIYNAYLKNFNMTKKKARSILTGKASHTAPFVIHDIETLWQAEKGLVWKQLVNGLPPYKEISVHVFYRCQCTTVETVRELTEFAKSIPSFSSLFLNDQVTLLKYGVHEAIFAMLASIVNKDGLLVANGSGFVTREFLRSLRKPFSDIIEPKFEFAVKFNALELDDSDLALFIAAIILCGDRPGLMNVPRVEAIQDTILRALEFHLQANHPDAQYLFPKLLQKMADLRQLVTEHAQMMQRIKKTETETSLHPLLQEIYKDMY
Chain of Vitamin D3 receptor (Homo sapiens) (P11473 whole entry, looked up): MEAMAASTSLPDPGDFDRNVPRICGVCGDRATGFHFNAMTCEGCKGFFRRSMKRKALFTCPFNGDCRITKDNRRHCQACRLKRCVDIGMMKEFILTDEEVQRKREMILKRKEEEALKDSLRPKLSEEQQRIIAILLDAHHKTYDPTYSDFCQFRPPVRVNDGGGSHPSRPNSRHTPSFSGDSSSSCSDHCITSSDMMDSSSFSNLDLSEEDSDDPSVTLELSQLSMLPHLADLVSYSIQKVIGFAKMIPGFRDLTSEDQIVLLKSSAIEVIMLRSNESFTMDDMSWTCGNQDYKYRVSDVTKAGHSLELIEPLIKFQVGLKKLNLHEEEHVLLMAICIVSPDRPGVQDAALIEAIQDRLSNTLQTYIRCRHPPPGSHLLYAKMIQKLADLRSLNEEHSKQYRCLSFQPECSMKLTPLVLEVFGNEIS

Consider `COC(=O)c1cccc(C(=O)OC)c1`, for which the Potency entry in experiment [1], in [2], in experiment [3], in [4], in [5] and in experiment [6] was “inactive” in each case. Further, the Potency entry in experiment [7], in experiment [8], in [9], in experiment [10], in experiment [12] and in experiment [13] was “inactive” throughout. The Potency entry in experiment [14], in experiment [15], in [16] and in experiment [17] was “inactive” in each case. Further, the molecule was classed as inactive in experiment [11].
In the case of `CCCN[C@H]1CCc2nc(N)sc2C1`, the Potency entry in experiment [2], in [4], in experiment [5], in experiment [6], in experiment [7] and in [8] was “inactive” throughout. Besides, the Potency entry in experiment [9], in experiment [10], in [12], in experiment [13], in experiment [14] and in experiment [15] was “inactive” throughout. The Potency entry in experiment [16], in experiment [18] and in experiment [17] was “inactive” each time. Further, the molecule was called inactive in experiment [11].
On to `CCn1c2ccccc2c2cc(N)ccc21`, for which the Potency result in experiment [1], in [2], in [3], in experiment [4], in experiment [5] and in experiment [8] was “inactive” in each case. Also, the Potency result in experiment [10], in [12], in [13], in experiment [15] and in experiment [16] was “inactive” each time. Besides, the Potency in experiment [14] is 19.1 µM (active).
For the molecule `c1ccc2c(c1)-c1cccc3c1c-2cc1ccccc13`, the Potency entry in [2], in experiment [3], in [4], in [5], in experiment [8] and in [9] was “inactive” in each case. Further, the Potency entry in experiment [10] and in experiment [12] was “inactive” each time. Moreover, the Potency was 53.2 µM (active) in experiment [13]; 17 µM (active) and 38.9 µM (active) in experiment [16].
For `C=CC(=O)OCCCCCCOC(=O)C=C`, the Potency entry in experiment [2], in [19], in [4], in experiment [5], in experiment [9] and in experiment [10] was “inactive” in each case. For the same molecule, the Potency result in [12], in experiment [13], in experiment [15] and in [17] was “inactive” throughout. Also, the Potency in [8] was 44.2 µM (active) and inactive. Also, the molecule was called inactive in experiment [11].
`Clc1ccc2c(c1)C(N1CCNCC1)=Nc1ccccc1O2`: the Potency result in [1], in experiment [3], in experiment [5], in experiment [10], in experiment [12] and in experiment [13] was “inactive” in each case. The Potency entry in experiment [14], in experiment [15] and in experiment [17] was “inactive” throughout. Further, the Potency in experiment [2] is 2.19 µM (active) and inactive; in [4] it was 38.9 µM (active); in experiment [9], 49 µM (active) and inactive.
In the case of `Nc1ccc2cc3ccccc3cc2c1`, the Potency entry in [2], in [4], in experiment [5], in experiment [8], in experiment [10] and in [12] was “inactive” in each case. In addition, the Potency result in [13], in [14], in [15] and in experiment [16] was “inactive” each time.
For the molecule `CC(=O)C1=C(C)[C@@H]2C[C@@]3(C1)[C@H](C)CC[C@H]3C2(C)C`, the Potency entry in experiment [1], in experiment [2], in [3], in [19], in [20] and in experiment [5] was “inactive” in each case. Further, the Potency entry in [6], in experiment [7], in experiment [8], in [10], in experiment [13] and in experiment [14] was “inactive” throughout. For the same molecule, the Potency entry in experiment [15], in [16], in experiment [18] and in [17] was “inactive” in each case.

The values are drawn from PubChem BioAssay (Tox21).
